According to PubChem BioAssay (Tox21):
Inconclusive results are not listed. Entries that show only a call come without a potency. Active and inactive are the calls of the source. Calls follow the shape of the dose curve; as a rule, active = well fitted cell-killing curve with a large enough effect in the repeat runs; inconclusive = weak or mixed curves, or effect the other way; inactive = no such curve, though single readings can be large or run the other way.

Test: qHTS assay to identify small molecule antagonists of the glucocorticoid receptor (GR) signaling pathway - cell viability counter screen (AID 720693); also: nearly all actives have a fitted effect of over 55% in size
Details: GR-bla HeLa viability, CellTiter-Glo luminescence, 18 h, with 5 nM dexamethasone present; series mostly up to 58.5 µM
From the text: National Center for Advancing Translational Sciences [NCATS]
NIH Chemical Genomics Center [NCGC]
U.S. Environmental Protection Agency [EPA]
National Institutes of Environmental Health Sciences [NIEHS]
National Toxicology Program [NTP]
U.S. Food and Drug Administration [FDA]
The Glucocorticoid receptor (GR) is one of the members of the nuclear receptor family of ligand-dependent transcription factors. GR plays a critical role in carbohydrate, protein and lipid metabolisms and programmed cell death. CellSensor GR-bla HeLa cell line (Invitrogen) contains a beta-lactamase reporter gene under the control of the glucocorticoid response element stably integrated into HeLa cells, a cervical cancer cell line that expresses glucocorticoid receptor. The activation of the reporter gene under culture conditions can be detected by fluorescence intensity. This cell line has been used to screen the Tox21 10K compound library and to identify the compounds that inhibit the GR signaling. The cytotoxicity of the Tox21 compound library against the GR-bla HeLa cell line was tested in parallel by measuring the cell viability using CellTiter-Glo assay in the same wells.
Tox21 Assay Protocol Summary:
The GR-bla HeLa cells were dispensed at 1500 cells/5 ul/well in 1536-well black wall/clear bottom plates using a Multidrop Combi (ThermoFisher Scientific, Waltham, MA) dispenser. After the assay plates were incubated at a 37 C/5% CO2 incubator for 4 hours, 23 nL of compounds dissolved in DMSO, positive controls or DMSO only was transferred to the assay plate by a pintool station (Kalypsys, San Diego, CA), followed by addition of 1 uL of dexamethasone (5 nM, final concentration in the well). The plates were incubated at 37 C for 18 hours. After 1 uL of LiveBLAzerTM B/G FRET substrate was added using a Flying Reagent Dispenser (Aurora Discovery, San Diego, CA), the plates were incubated at room temperature (RT) for 2 hours, and fluorescence intensity was measured by an Envision plate reader (PerkinElmer, Shelton, CT). After measurement of bla assay, 3 ul CellTiter-Glo (Promega, Madison, WI) was added to measure the cytotoxicity and the plates were then incubated at RT for 30 min. The luminescence was measured using a ViewLux (Perkin Elmer) plate reader.

| SMILES | Potency |
| --- | --- |
| COC(=O)CC(C(C)=O)C(=O)OC (stereo not given) | inactive |
| COc1ccc(C(=O)NCc2ccc(OCCN(C)C)cc2)cc1OC | inactive |
| CN1C(CSCC(F)(F)F)Nc2cc(Cl)c(S(N)(=O)=O)cc2S1(=O)=O (stereo not given) | inactive |
| COc1ccc(N)c([N+](=O)[O-])c1 | inactive |
| O=C(Nc1ccc(C(=O)O)c(O)c1)c1ccccc1 | inactive |
| C=C(C)C(=O)OCCC(F)(F)C(F)(F)C(F)(F)C(F)(F)C(F)(F)C(F)(F)F | inactive |
| CC(C)CC(O)CC(C)C | inactive |
| O=C(O)CCCc1c[nH]c2ccccc12 | inactive |
| CC(=O)NNC(C)=O | inactive |
| COc1cc(C(C)=O)ccc1OCCCN1CCC(c2noc3cc(F)ccc23)CC1 | inactive |
| CCCCCCCCCCCC(=O)OCC(O)CO (stereo not given) | inactive |
| CCOCCC(=O)OCC | inactive |
| O=C1OC[C@H](Cc2cccc(O)c2)[C@H]1Cc1cccc(O)c1 | inactive |
| Cc1ccc2c(c1[N+](=O)[O-])C(=O)c1ccccc1C2=O | inactive |
| CCc1ccc(C)cc1 | inactive |
| COC(C)(C)OC | inactive |
| C=Cc1ccc(OC(C)=O)cc1 | inactive |
| CCCCCCC(CO)CCCC (stereo not given) | inactive |
| CC(C(=O)O)c1ccc(C(=O)c2cccs2)cc1 (stereo not given) | inactive |
| O=C(c1ccccc1)c1ccc(O)cc1 | inactive |

| SMILES | Potency |
| --- | --- |
| CCNc1nc(N)nc(Cl)n1 | inactive |
| Cc1ccc(Nc2c(F)cccc2Cl)c(CC(=O)O)c1 | inactive |
| CNc1c2c(nn1C)CCCC2 | inactive |
| CC(C)(C)C(O)/C=C/c1ccc2c(c1)OCO2 (stereo not given) | inactive |
| C[C@@H]1[C@H](O)[C@@H](C)/C=C/C=C\C=C\C=C\C=C\C=C\C=C\[C@H](O[C@@H]2O[C@H](C)[C@@H](O)[C@H](N)[C@@H]2O)C[C@@H]2O[C@](O)(C[C@@H](O)C[C@@H](O)[C@H](O)CC[C@@H](O)C[C@@H](O)CC(=O)O[C@H]1C)C[C@H](O)[C@H]2C(=O)O (stereo in doubt) | inactive |
| O=C(/C=C/c1ccc([N+](=O)[O-])cc1)c1ccccc1 | inactive |
| C1=CCC2CC=CC2C1 (stereo not given) | inactive |
| COc1ccc(C2C(=O)c3ccccc3C2=O)cc1 | inactive |
| COc1ccc2nc(S(=O)Cc3ncc(C)c(OC)c3C)[nH]c2c1 (stereo not given) | inactive |
| CC(=O)NCCO | inactive |
| CC1CCc2nccnc21 (stereo not given) | inactive |
| Cc1ccc(NC(=O)N(C)C)cc1NC(=O)N(C)C | inactive |
| C[C@H](CS)C(=O)N1CCC[C@H]1C(=O)O | inactive |
| Cc1cc([N+](=O)[O-])ccc1N | inactive |
| CC(O)Cn1cnc2c1c(=O)n(C)c(=O)n2C (stereo not given) | inactive |
| CC(C)COC(=O)c1ccc(O)cc1 | inactive |
| O=P(O)(O)Oc1ccccc1 | inactive |
| N[C@@H](Cc1cc(I)c(O)c(I)c1)C(=O)O | inactive |
| CSCC[C@H](NC(=O)[C@H](Cc1c[nH]c2ccccc12)NC(=O)CCNC(=O)OC(C)(C)C)C(=O)N[C@@H](CC(=O)O)C(=O)N[C@@H](Cc1ccccc1)C(N)=O | inactive |
| [Cl][Nd]([Cl])[Cl] | inactive |
